# Screens as filed in PubChem.
# HT1080NT lethal – kills 2HG-producing HT-1080-NT fibrosarcoma cells. AID 686970. 360,000 compounds, 1.6% hits. HT-1080-NT fibrosarcoma viability, CellTiter-Glo ATP luminescence, 48 h. Potency, µM (doses to about 46.1 µM), inactives show at the top dose activity, negative = less viability, usual class: cytotoxic;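 further: NT is the 2HG producing partner of a matched IDH1 knockdown line; potency means the concentration at half of the fitted maximal effect; 0% = DMSO-treated cells and -100% = media-only wells without cells; nearly all actives have a fitted effect of over 55% in size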
#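 Viability by CellTiter-Glo luminescence after 48 h compound exposure at 37C of HT-1080-NT cells (750/well, RPMI, 5% FBS). % activity scaled between DMSO wells and medium-only wells, then curve-fitted and categorized by curve class.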
# DT40 TDP1 CPT – growth inhibition of DT40 Tdp1-/-;hTDP1 cells with camptothecin (screen for TDP1 inhibitors) | chicken DT40 Tdp1-/-;hTDP1 cells + 20 nM CPT, ATP luminescence, 48 h | Potency, µM (titrated, usually from 46.2 µM), for the others: at the top dose activity change, negative = growth inhibition, actives largely listed as inhibitors | 420,000 compounds, 12% hits; further: potency means the concentration at half of the fitted maximal effect; nearly all actives have a fitted effect of over 55% in size
#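 Cell growth measured by CellTiter-Glo luminescence after a minimum 48 h, 37 C compound exposure with 20 nM CPT in Tdp1-knockout DT40 cells stably expressing hTDP1, seeded 400/well; qHTS titration format.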
# IL-1B inflam inh – inflammasome signaling inhibition, IL-1 beta readout | THP-1 LPS/ATP IL-1B secretion, AlphaLISA, 16 h; hits give low values | activity change, % at 57.5 µM | 360,000 compounds, 4.7% hits | AID 743279; in the data active means activity change below about -50%; inconclusive means mostly about -30% to -49%
#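 THP-1 cells pretreated 1 hr with compounds (up to 57.5 uM final), then stimulated with LPS (250 ng/mL final) plus ATP (1.25 mM final); secreted IL-1B measured by AlphaLISA after 16 hr, decreased signal indicating inhibition.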
# HT1080 IDH1KD tx – kills HT-1080 cells with IDH1 knockdown. 360,000 compounds, 2% hits. Potency, µM (doses to about 46.1 µM), for inactives: at the top dose activity, negative = toxicity, actives largely listed as cytotoxic. AID 686971. HT-1080 IDH1 knockdown viability, ATP luminescence, 48 h;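 further: potency means the concentration at half of the fitted maximal effect; 0% = DMSO wells and -100% = cell-free medium wells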
#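 Assay cells: HT-1080 with IDH1 knockdown, 750 per well, RPMI/5% FBS. Exposure: 48 h at 37 °C following 2 h pre-incubation. Read: CellTiter-Glo luminescence; fitted concentration-response, curve class assigned.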
# TDP1 cell noCPT – qHTS for Inhibitors of human tyrosyl-DNA phosphodiesterase 1 (TDP1): qHTS in cells in absence of CPT | Potency, µM (top dose mostly 46.2 µM), without a hit: at the top dose activity change, negative = growth inhibition, most hits filed as inhibitors | 420,000 compounds, 15% hits | DT40 Tdp1-/- hTDP1 cells, no CPT, ATP luminescence, 48 h | AID 686978, 2013; further: potency means the concentration at half of the fitted maximal effect; nearly all actives have a fitted effect of over 55% in size
#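 Cells were dispensed at 400 per well, compounds added by pin tool, plates incubated ≥48 hr at 37 °C, then CellTiter-Glo added for 30 min at room temperature before luminescence reading. Line: DT40 Tdp1-/- complemented with hTDP1; camptothecin omitted.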
# The depositor's hits bear a star; ? = inconclusive; · = no result given. Compounds with a hit are over-represented: about 19% of the library has one in this group of screens. Unless noted, the call rests on the fitted dose curve; in most records, active means well fitted curve in the direction sought with a large enough effect; inconclusive means small, poorly fitted or top-dose-only effect, or another doubt; inactive means no such curve, though single readings can be large; an effect the other way counts as inactive or inconclusive. Unless noted, on the % scale 0 is the no-effect control and ±100 the full control effect.
SMILES,HT1080NT lethal,DT40 TDP1 CPT,IL-1B inflam inh,HT1080 IDH1KD tx,TDP1 cell noCPT
Cn1cc(C(=O)N2CCC3(CC2)OCCO3)c2c3ccccc3n(C)c2c1=O,14%,-13%,5,-11%,-6%
CCCCCn1c(=O)c(C(=O)Nc2nc3ccccc3[nH]2)c(O)c2ccccc21,-3%,2.9µM*,15,-7%,5.2µM*
COc1ccc(-n2c(O)c(/C=C/C=Nc3ccccc3)c(=O)[nH]c2=O)cc1,10%,4%,0,4%,2%
CCOc1cc(C2NCc3ccccc3-n3cccc32)ccc1OC (centres undefined),-7%,-17%,?,1%,-27%
COc1ccc(/C=C2/C(=O)NC(=O)N(c3ccccc3)C2=O)cc1CN1C(=O)c2ccccc2C1=O,5%,?,23,7%,?
COc1ccc(N2C(=O)C(=O)N(c3ccc(OC)cc3)P2(=O)N(CCCl)CCCl)cc1,9%,-24%,-1,10%,-15%
c1cc2c(cc1[C@H]1OC[C@@H]3[C@H]1CO[C@H]3c1ccc3c(c1)OCO3)OCO2,·,-45%,·,·,-39%
COc1ccc(-[n+]2c(-c3ccccc3)cc(-c3ccccc3)cc2-c2ccccc2)cc1,8.2µM*,0.41µM*,-76*,7.3µM*,0.26µM*
Cc1ccc(S(=O)(=O)N(C)C[C@@H]2Oc3ncc(Br)cc3C(=O)N([C@H](C)CO)C[C@H]2C)cc1,2%,?,22,-3%,9.2µM*
COc1ccc(-c2coc3cc(OC(=O)N4CCOCC4)ccc3c2=O)cc1,23%,13µM*,0,-5%,18µM*
CN(C)C=C1C(=O)N(C2CCCCC2)C(=O)N(C2CCCCC2)C1=O,?,16µM*,-7,?,?
CCOc1ccc(-c2cc(C(=O)N3CCC4(CC3)OCCO4)c3ccccc3n2)cc1,1%,5.2µM*,18,10%,?
CCOc1ccc(-n2c(O)c(N=Nc3c(C)n(C)n(-c4ccccc4)c3=O)c(=O)[nH]c2=O)cc1,-7%,-1%,30,-20%,-15%
Cn1cc(C=C(C#N)C#N)c2ccccc21,12%,7%,-3,12%,12%
COC1C(C)OC(OC2CC(C)(O)Cc3cc4c(c(O)c32)C(=O)c2c(O)cc3c(c2C4=O)OC2OC3(C)C(O)C(N(C)C)C2O)C(OC)C1(C)OC (centres undefined),?,0.082µM*,-99*,16µM*,0.12µM*
CCC(C)NC(=O)CCC(=O)OC1O[C@H]2OC3(C)CC[C@H]4[C@H](C)CCC(C1C)C24OO3 (some centres undefined),7.3µM*,0.21µM*,?,7.3µM*,0.18µM*
CCc1nc2ccc(C(=O)NCCN3CCNC3=O)cn2c1N(CC)Cc1cccc(Br)c1,3%,?,-4,-9%,?
C=C1C(C)C2C(Cc3ccccc3)NC(=O)C23OC(=O)/C=C/C(O)CCCC(C)C/C=C/C3C1O (centres undefined),?,1.5µM*,22,8.2µM*,2.1µM*
O=C(C[N+]12CCC(CC1)C(C(O)(c1ccccc1)c1ccccc1)C2)c1ccc(Br)cc1 (centres undefined),-10%,15µM*,-59*,-7%,7.3µM*
COc1cccc(CNC(=O)c2cc3c(-c4ccccc4F)nn(C)c3s2)c1,·,?,·,·,16µM*
Cc1c(C(=O)c2ccc3ccccc3c2)c2cccc3c2n1[C@H](CN1CCOCC1)CO3,·,12µM*,·,·,?
Cc1ccc(Cl)cc1N1CCN(C(=O)c2cn(CC(C)C)c(=O)c3c2c2ccccc2n3C)CC1,·,6.5µM*,·,·,4.6µM*
CNCCc1ccc(O)c(O)c1,?,8.2µM*,-1,?,5.2µM*
C[C@H]1CCC/C=C/[C@@H]2C[C@H](O)C[C@H]2[C@H](O)/C=C/C(=O)O1,0.41µM*,0.58µM*,-53*,0.0065µM*,0.65µM*
c1ccc(CN2CCNCC2)nc1,-4%,-7%,9,-18%,10%
CN1CCc2cc3c(cc2C1O)OCO3 (centres undefined),·,7%,·,·,3%
C[C@H]1CN([C@@H](C)CO)C(=O)CCCn2nncc2CO[C@H]1CN(C)C(=O)Oc1ccc2ccccc2c1,9%,16µM*,24,-3%,9.2µM*
Cc1cc(C)c2c(ccc3cccc[n+]32)c1,?,?,-61*,?,21µM*
